bovine MsrA act – activators of bovine methionine sulfoxide reductase A. purified bovine MsrA, absorbance read-out. activation, % at 10.6 µM. AID 602163. 360,000 tested, 0.3% active; in the data active = activation above about 7.5%;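 also: 0% = vehicle and 100% = reference activator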
ABCB6 inh 2 – human ABCB6 transporter inhibition. Q9NP58. AID 602162. fluorescence ratio to DMSO, % at 10 µM. 360,000 tested, 0.19% active. K562-ABCB6 porphyrin accumulation, flow cytometry, 1 h; hits give low values;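 active = fluorescence ratio to DMSO below 75%, the collection mean minus 3 SD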;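 also: signal is porphyrin accumulated inside mitochondria; 100% equals median channel fluorescence of DMSO control wells; lower ratio means ABCB6 inhibition with less porphyrin fluorescence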
Target sequence (Q9NP58 whole entry, looked up): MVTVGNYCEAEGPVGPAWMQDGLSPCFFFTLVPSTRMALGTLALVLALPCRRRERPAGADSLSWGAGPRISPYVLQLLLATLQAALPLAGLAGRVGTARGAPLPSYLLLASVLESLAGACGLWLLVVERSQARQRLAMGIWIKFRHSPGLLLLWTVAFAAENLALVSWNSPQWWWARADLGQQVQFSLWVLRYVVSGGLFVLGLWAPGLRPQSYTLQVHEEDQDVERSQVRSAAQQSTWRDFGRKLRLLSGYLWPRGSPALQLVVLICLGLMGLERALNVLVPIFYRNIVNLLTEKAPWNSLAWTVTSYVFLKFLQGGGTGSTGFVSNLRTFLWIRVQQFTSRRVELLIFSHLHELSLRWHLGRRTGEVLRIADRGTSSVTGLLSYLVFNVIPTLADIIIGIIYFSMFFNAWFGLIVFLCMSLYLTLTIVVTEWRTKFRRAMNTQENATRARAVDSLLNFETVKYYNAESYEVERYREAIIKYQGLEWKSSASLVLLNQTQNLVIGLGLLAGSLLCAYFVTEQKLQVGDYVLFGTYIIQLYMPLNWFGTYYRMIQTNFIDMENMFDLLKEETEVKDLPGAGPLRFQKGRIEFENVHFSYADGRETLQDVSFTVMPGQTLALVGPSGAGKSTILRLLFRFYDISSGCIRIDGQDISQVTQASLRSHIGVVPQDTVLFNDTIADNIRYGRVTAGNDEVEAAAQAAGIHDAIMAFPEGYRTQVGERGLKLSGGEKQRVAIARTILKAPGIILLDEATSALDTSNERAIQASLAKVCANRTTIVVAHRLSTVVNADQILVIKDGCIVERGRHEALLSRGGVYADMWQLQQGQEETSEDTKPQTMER
MsrA inh – inhibits bovine methionine sulfoxide reductase A | AID 651718 | 360,000 tested, 0.75% active | purified bovine MsrA, absorbance read-out | inhibition, % at 15.5 µM; in the data active = inhibition above about 4.5%;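 also: 0% = vehicle wells with enzyme and 100% = reference inhibitor wells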
SMARCA2 activ – increases SMARCA2 function in MMTV reporter cells; MG213 cells, MMTV-luciferase reporter, dexamethasone, overnight; activation, % at 9.1 µM; 370,000 tested, 1% active; AID 652017; in the data active = activation above about 7.8%;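 also: 0% = vehicle wells and 100% = reference activator wells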
ABCB6 blocker 1 – blocks the human ABCB6 transporter; AID 602430; ratio response (% of DMSO), % at 10 µM; K562-ABCB6 porphyrin accumulation, flow cytometry, 1 h; hits give low values; shares compounds with ABCB6 inh 2; 700 tested, under 10 active;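 active = repeat-averaged ratio response below 75% of DMSO, the collection mean minus 3 SD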;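 also: median porphyrin fluorescence at 575 nm with 488 nm excitation from mitochondria; lower ratio means less porphyrin signal so ABCB6 inhibition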
K562 vector FC – effect in K562 cells lacking ABCB6, counter-screen. shares compounds with ABCB6 inh 2. K562 empty-vector cells, flow cytometry fluorescence, 1 h. percent response (fluorescence), % at 100 µM. 25 tested, under 10 active. AID 624484;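 active = compounds whose half-maximal effective concentration is below 100 µM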
Numbers without * were called inactive; · = no result shown. An excerpt weighted towards active compounds, which were near 2.1% of everything screened.

SMILES | bovine MsrA act | ABCB6 inh 2 | MsrA inh | SMARCA2 activ | ABCB6 blocker 1 | others
O=C1c2ccccc2C(=O)N1CCc1csc(-c2cccc(F)c2)n1 | -9 | 72* | 1 | -3 | 98
CC1CC(C)CN(C(=O)CCc2nnc3ccc(N4CCCCC4)nn23)C1 (centres undefined) | -2 | 97 | -1 | -1 | 98
Cc1cccc(OCCSc2nc3ncnc(N)c3[nH]2)c1 | -8 | 71* | 1 | -1 | 102
COc1ccccc1OCc1ccc(C(=O)N2N=C(C(F)F)CC2(O)C(F)F)o1 (centres undefined) | -5 | 108 | 1 | -1 | 99
CCOC(=O)CNC(=O)CCc1nnc2ccc(N3CCC(C)CC3)nn12 | -2 | 98 | 0 | 1 | 99
CCc1nnc(NC(=O)c2nc(S(=O)(=O)Cc3cccc(C)c3)ncc2Cl)s1 | -9 | 108 | 1 | -14 | · | K562 vector FC=220
Cc1nnc(NC(=O)c2nc(S(=O)(=O)Cc3ccccc3C)ncc2Cl)s1 | -7 | 108 | 0 | -14 | · | K562 vector FC=237
COc1ccc(C2CCC3(CCC(=O)N3CCO)CC2)cc1 (centres undefined) | · | · | · | -4 | ·
Cc1ccc(NC(=O)CCc2c(C)nn(-c3ccc(N4CCCCC4)nn3)c2C)cc1 | -4 | 98 | 0 | 2 | ·
COc1cccc(C2CC(c3cccs3)=NN2C(=O)CSc2nc3ccccc3o2)c1OC (centres undefined) | -7 | 70* | 0 | -1 | 97
C=CCN(Cc1ccc2c(c1)OCO2)C(C#Cc1ccccc1)c1ccccc1C(F)(F)F (centres undefined) | · | · | · | -4 | ·
COc1cccc(N2CCN(C(=O)CC(C)(C)CC3=NS(=O)(=O)c4ccccc4N3)CC2)c1 | -1 | 14* | -1 | 1 | 100
CC(=O)c1ccc2noc(-c3cccc(F)c3)c2c1 | -2 | 103 | 1 | 0 | ·
Cc1ccc(CS(=O)(=O)c2ncc(Cl)c(C(=O)Nc3ccc(OC(F)F)cc3)n2)cc1 | -9 | 62* | 2 | -6 | · | K562 vector FC=310
Cc1ccc(S(=O)(=O)NC(CC(=O)n2nc(C)cc2C)c2ccccc2)cc1 (centres undefined) | -5 | 101 | 0 | 1 | ·
CCOC(=O)[C@]12CCCCC/C=C\1N(Cc1ccc(OC)cc1)C(=O)[C@H]2CC(=O)N1CCSCC1 | · | · | · | -3 | ·
O=C(CN1C(=O)CCSc2ccccc21)Nc1ccc(F)cc1F | · | · | · | -5 | ·
Cc1cc(C)c(Cc2c(C)nc3c(C(=O)NCc4ccco4)cnn3c2C)c(C)c1 | 1 | 95 | 0 | -1 | 99
Cc1nc2c(C(=O)N3CCOCC3)cnn2c(C)c1Cc1cccc(Cl)c1 | · | · | 2 | -6 | 98
Cn1cnc([N+](=O)[O-])c1Cl | -4 | 90 | 1 | -5 | ·
CCCNC(=O)CCc1nnc2ccc(N3CCC(C)CC3)nn12 | -2 | 98 | 1 | 0 | 95
CCOc1cc(/C=N\n2nnnc2N)ccc1O | -2 | 97 | 4 | 4 | ·
CC(=O)Nc1ccc(NC(=O)c2nc(S(=O)(=O)Cc3ccccc3)ncc2Cl)cc1 | -3 | 70* | 0 | -10 | · | K562 vector FC=280
S=C(NCCc1ccccc1)N1CCN(C(=S)NCCc2ccccc2)CC1 | -1 | 99 | -1 | 1 | ·
CCOC(=O)C(=O)/C(C#N)=C/Nc1ccc(F)cc1 | -4 | 102 | 0 | 3 | ·
SMILES | bovine MsrA act | ABCB6 inh 2 | MsrA inh | SMARCA2 activ | ABCB6 blocker 1 | others
O=C(O)COc1c(-c2ccco2)oc2ccccc2c1=O | -4 | 98 | 3 | -1 | ·
O=c1c2ccccc2n(Cc2ccno2)n1[C@@H](Cc1ccccc1)Cn1cc(-c2ccc(-c3ccccc3)cc2)nn1 | · | · | · | -6 | ·
CCOc1ccccc1NC(=O)c1nc(S(=O)(=O)Cc2cccc(C)c2)ncc1Cl | -7 | 41* | -1 | 0 | · | K562 vector FC=269
Cc1cccc(CS(=O)(=O)c2ncc(Cl)c(C(=O)Nc3nnc(C(C)C)s3)n2)c1 | -9 | 103 | · | · | · | K562 vector FC=241
COC(=O)[C@]12C[C@H](CC(=O)N3CCCC3)C(=O)N(Cc3ccc(Cl)cc3Cl)C1=C[C@H](C(C)C)O[C@@H]2C1CC1 | · | · | · | -1 | ·
CSC[C@H]1CN(c2ccc(Br)cc2)C(=O)[C@@H]1CC(=O)Nc1ccc(Br)cc1 | -3 | 96 | 0 | 0 | ·
Cc1ccc(NC(=O)OC2CCC23CCCCC3)cc1 (centres undefined) | · | · | · | -1 | ·
CCN(CC)S(=O)(=O)c1ccc(C)c(NC(=O)CN2C(=O)NC3(CCCC3)C2=O)c1 | -3 | 74* | 0 | 1 | 96
Cc1nc2c(C(=O)N3CCOCC3)cnn2c(C)c1Cc1ccc(Cl)cc1 | -14 | 89 | 0 | -2 | 99
CC(C)c1nnc(NC(=O)c2nc(S(=O)(=O)Cc3ccc(F)cc3)ncc2Cl)s1 | -3 | 80 | 0 | -14 | · | K562 vector FC=250
O=C1c2ccccc2C(=O)c2c1ccc1c(=O)n(-c3ccccc3)[nH]c21 | -7 | 102 | 1 | 4 | ·
Nc1cc(N)nc(SCc2ccccc2)n1 | 2 | 98 | 0 | 5 | ·
CCC(O)(c1ccc(NC(=O)OC(C)(C)C)cc1)c1cc(OC)cc(OC)c1 (centres undefined) | · | · | · | -4 | ·
CCc1nnc(NC(=O)c2nc(S(=O)(=O)Cc3ccccc3)ncc2Cl)s1 | -5 | 84 | 0 | -14 | · | K562 vector FC=244
COC(CNC(=O)c1cnn2c(C)c(Cc3ccccc3)c(C)nc12)OC | -13 | 92 | 0 | -3 | 96
CCc1nnc(NC(=O)c2nc(S(=O)(=O)Cc3ccc(C)cc3)ncc2Cl)s1 | -2 | 101 | 1 | -14 | · | K562 vector FC=229
C=CCn1c(=O)c(C(=O)Nc2ccccc2C(=O)OCC)c(O)c2ccccc21 | -11 | 93 | -1 | 2 | ·
CCOC(=O)C1CCN(C(=O)CCc2nnc3ccc(N4CCC(C)CC4)nn23)CC1 | -1 | 99 | 2 | -4 | 100
CC1(C(=O)NS(=O)(=O)c2ccc(F)cc2F)CCN1C(=O)CCc1ccc(Cl)cc1Cl (centres undefined) | -3 | 101 | 0 | -1 | 100
O=C(COc1ccccc1)c1ccccc1 | -2 | 97 | 0 | 0 | ·
COc1cccc(CNC(=O)[C@H]2CCCN2C(=O)[C@H]2CCCN2C(=O)c2cccc(F)c2)c1 | · | · | -1 | -1 | ·
CC(=O)Nc1ccc(NC(=O)c2cc(-c3ccccc3)nc3ccccc23)cc1 | -4 | 106 | 3 | -2 | ·
Fc1ccc(Cn2ccc3ccc(-c4ccc5ccn(Cc6ccc(F)cc6)c5c4)cc32)cc1 | · | · | · | -2 | ·
CCOC(=O)CN1C(c2ccc(O)cc2)Nc2ccc(Br)cc2C1c1ccccc1 (centres undefined) | -8 | 73* | 2 | 0 | 95
O=C(Nc1ccc(F)cc1)OCc1cn(Cc2cccc(Cl)c2)nn1 | · | · | · | -2 | ·
Cc1cnc(C(=O)OCc2ccc(Br)cc2)cn1 | -3 | 73* | -1 | -3 | 104
